Data on eleven compounds can be found in PubChem BioAssay (Tox21).

The nature of assay [1]: qHTS assay to identify small molecule agonists of H2AX (AID 1224845; active = well fitted activation curve with a large enough effect in the signal ratio in the repeat runs, not every such curve was filed as active; the % refers to the signal ratio; also: potency is read from the fitted curve at half-maximal effect). An outline of the steps:
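Wild-type CHO-K1 cells plated overnight, then exposed 3 hr at 37C to compounds at 15 concentrations (0.76% DMSO). Lysed, then HTRF anti-pH2AX(S139)-cryptate/anti-H2AX-d2 detection after 24 hr at room temperature; emissions 665 and 620 nm.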

A short description of assay [2]: qHTS assay to identify small molecule agonists of the hypoxia (HIF-1) signaling pathway (AID 1224846; active = well fitted activation curve with a large enough effect in the signal ratio in the repeat runs, not every such curve was filed as active; the % refers to the signal ratio). An outline of the steps: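 Cell line: CellSensor HRE-bla ME-180; 2,000 cells/well; 0.5% dialyzed FBS; 5 h preincubation; DMSO compound pin transfer; 17 h, 37C, 5% CO2; CCF4-AM added; bla FRET signal scored for activation.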
The nature of assay [3]: qHTS assay to identify small molecule agonists of H2AX - cell viability counter screen (AID 1224847; calls by dose curve; also: nearly all actives have a fitted effect of over 30% in size; also: potency is read from the fitted curve at half-maximal effect). An outline of the steps:
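Counter-screen for viability: CellTiter-Glo ATP luminescence read after 3 h compound treatment (15-point titration, 0.76% DMSO final) of CHO-K1 cells at 37C, with 30 min room-temperature reagent incubation.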
For orientation: qHTS replaces the single test concentration by a dilution series.

The nature of assay [4]: qHTS RealTime-Glo MT Cell Viability Assay in HepG2 cells - 24 hour (AID 1224867). Also: nearly all actives have a fitted effect of over 50% in size. Also: potency is read from the fitted curve at half-maximal effect. An outline of the steps:
(§1)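 Real-time, nonlytic viability: 600 HepG2 cells/well mixed with NanoLuc enzyme plus prosubstrate; 5 h settle, compound (DMSO) added by pintool; luminescence monitored over 40 h at 37 C.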

Assay [5] is described as follows: A CellTox Green Cytotoxicity Assay to monitor cytotoxicity in HEK293 cells - 0 hour (AID 1224869). Also: nearly all actives have a fitted effect of over 50% in size. An outline of the steps:
(§2)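 Nonlytic real-time cytotoxicity: HEK293 + CellTox Green reagent plated, 5 h preincubation, pintool compound addition (23 nL in DMSO), 37 C for 40 h, fluorescence measured at successive time points.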

Assay [6] in a line: qHTS RealTime-Glo MT Cell Viability Assay in HepG2 cells - 40 hour (AID 1224870). Also: nearly all actives have a fitted effect of over 50% in size. Also: potency is read from the fitted curve at half-maximal effect. An outline of the steps: (§3)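 HepG2 cells mixed with RealTime-Glo MT reagents (NanoLuc plus cell-permeant prosubstrate) were seeded at 600 cells/well, incubated 5 h at 37 C/5% CO2, then pinned with compounds in DMSO; nonlytic luminescence tracked viability during 40 h treatment.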
The nature of assay [7]: A CellTox Green Cytotoxicity Assay to monitor cytotoxicity in HEK293 cells - 40 hour (AID 1224871). Also: nearly all actives have a fitted effect of over 45% in size. Also: potency is read from the fitted curve at half-maximal effect. Summed up: as §2
Assay [8] in a line: qHTS RealTime-Glo MT Cell Viability Assay in HEK293 cells - 16 hour (AID 1224872). Also: nearly all actives have a fitted effect of over 50% in size. Also: potency is read from the fitted curve at half-maximal effect. An outline of the steps: (§4)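 Cells + reagent dispensed (600 cells/well, HEK293) → 5 h at 37 C/5% CO2 → 23 nL compound in DMSO pinned → 40 h at 37 C → luminescence read at 0, 8, 16, 24, 32, 40 h.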
Assay [9] is described as follows: qHTS RealTime-Glo MT Cell Viability Assay in HepG2 cells - 8 hour (AID 1224873). Also: nearly all actives have a fitted effect of over 55% in size. Also: potency is read from the fitted curve at half-maximal effect. Summed up:
as §3

Assay [10] can be described thus: qHTS RealTime-Glo MT Cell Viability Assay in HEK293 cells - 40 hour (AID 1224874). Also: nearly all actives have a fitted effect of over 50% in size. Also: potency is read from the fitted curve at half-maximal effect. The settings on record: RealTime-Glo luminescence; max response: hits give low values. Summed up: (§5)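 Cells were seeded together with NanoLuc luciferase and a prosubstrate that viable cells reduce to a luciferase substrate. After a 5 h incubation at 37 C/5% CO2, compounds were added and luminescence was measured repeatedly during 40 h of treatment.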

The nature of assay [11]: A CellTox Green Cytotoxicity Assay to monitor cytotoxicity in HEK293 cells - 24 hour (AID 1224875). Also: nearly all actives have a fitted effect of over 45% in size. Also: potency is read from the fitted curve at half-maximal effect. Summed up: as §2
The nature of assay [12]: A CellTox Green Cytotoxicity Assay to monitor cytotoxicity in HepG2 cells - 16 hour (AID 1224876). Also: nearly all actives have a fitted effect of over 45% in size. Also: potency is read from the fitted curve at half-maximal effect. Summed up:
(§6)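 Read-out is fluorescence of a cyanine dye excluded from live cells that stains DNA of dead HepG2 cells, with signal proportional to cytotoxicity. Plates were read at 0, 8, 16, 24, 32 and 40 h after compound addition.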

Assay [13] is described as follows: qHTS RealTime-Glo MT Cell Viability Assay in HepG2 cells - 32 hour (AID 1224877). Also: nearly all actives have a fitted effect of over 55% in size. Summed up:
as §1

The nature of assay [14]: A CellTox Green Cytotoxicity Assay to monitor cytotoxicity in HepG2 cells - 24 hour (AID 1224878). Also: nearly all actives have a fitted effect of over 45% in size. Also: potency is read from the fitted curve at half-maximal effect. Summed up: as §6
Assay [15] is described as follows: A CellTox Green Cytotoxicity Assay to monitor cytotoxicity in HepG2 cells - 40 hour (AID 1224879). Also: nearly all actives have a fitted effect of over 40% in size. Also: potency is read from the fitted curve at half-maximal effect. An outline of the steps:
as §6

Assay [16] can be described thus: qHTS RealTime-Glo MT Cell Viability Assay in HEK293 cells - 0 hour (AID 1224880). Summed up: as §5
Assay [17] can be described thus: qHTS assay to identify small molecule antagonists of the estrogen related receptor (ERR) signaling pathway from Tox21 library (AID 1224848). Also: nearly all actives have a fitted effect of over 50% in size. An outline of the steps:
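Screening used an ERR reporter line supplied by NTP, exposed for 18 h at 37 C to library compounds delivered in DMSO. Signal was luciferase luminescence developed with ONE-Glo at room temperature for 30 min.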

Assay [18] in a line: qHTS assay to identify small molecule agonists of the estrogen related receptor (ERR) signaling pathway from Tox21 library (AID 1224849; calls by dose curve; also: nearly all actives have a fitted effect of over 15% in size). To be noted: ERR reporter cell line, ONE-Glo luciferase, 18 h; at 92.4 µM (top of the series) unless noted. An outline of the steps:
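ERR cells, 6 h pre-incubation 37 C/5% CO2; cpd in DMSO pinned; 18 h 37 C; ONE-Glo added, 30 min RT; luminescence read. Agonist mode, qHTS.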

The nature of assay [19]: qHTS RealTime-Glo MT Cell Viability Assay in HEK293 cells - 32 hour (AID 1224868). Also: nearly all actives have a fitted effect of over 50% in size. Also: potency is read from the fitted curve at half-maximal effect. An outline of the steps:
as §4

Each structure is given as a SMILES string. A number with no mark means an inactive call. Inconclusive results are not listed. Activity calls are given as the source filed them. Unless noted, calls follow the shape of the dose curve; as a rule, active = well fitted curve in the direction sought with a large enough effect in the repeat runs; inconclusive = weak or mixed curves; inactive = no such curve, though single readings can be large; an effect the other way counts as inactive or inconclusive.
% is scaled to controls: 0 for no effect and ±100 for the full control effect.

Turning to `CCCCCCCCN`, the Potency entry in assay [1], in [3], in [4], in [5], in assay [6] and in [7] was “inactive” throughout. Besides, the Potency entry in [8], in [9], in assay [11], in [12], in assay [13] and in assay [14] was “inactive” in each case. The Potency entry in assay [15] and in assay [16] was “inactive” each time. The compound was classed as inactive in [2]. Further, the max response in assay [10] is -0.288%.
As to `CCCCN1CCCC1C(=O)Nc1c(C)cc(C)cc1C` (configuration not stated), the Potency entry in assay [1], in [3], in [4], in assay [5], in [6] and in [9] was “inactive” throughout. In addition, the Potency result in assay [13] and in assay [16] was “inactive” in each case. Also, in [2], the compound was called inactive. In addition, the Potency in assay [7] was 16.9 µM (active); in assay [11], 15.1 µM (active).
Take `CCC(C)(C)OC`: the Potency result in assay [1], in [3], in assay [17], in [4], in [19] and in assay [5] was “inactive” throughout. Moreover, the Potency result in assay [6], in assay [8], in assay [9], in assay [11], in assay [12] and in assay [13] was “inactive” in each case. Further, the Potency result in [14], in assay [15] and in [16] was “inactive” each time. Besides, the compound was classed as inactive in [2]. In addition, the activity change, positive = activation in assay [18] is -8.72%. Also, in [10], the max response is 7.38%.
As for `C(=C\c1ccccc1)/c1ccccc1`, the Potency entry in [1], in assay [3], in assay [17], in assay [19], in assay [5] and in assay [6] was “inactive” in each case. Moreover, the Potency entry in [8], in [9], in assay [13], in assay [14], in assay [15] and in assay [16] was “inactive” each time. In addition, the call in assay [2] was inactive. Moreover, in assay [10], the max response is 7.61%.
For the compound `CC(C)=CC(=O)C=C(C)C`, the Potency result in assay [1], in assay [3], in assay [17], in assay [4], in [5] and in [6] was “inactive” in each case. For the same compound, the Potency entry in assay [7], in assay [8], in assay [9], in [11], in assay [12] and in assay [13] was “inactive” in each case. In addition, the Potency entry in assay [14], in assay [15] and in [16] was “inactive” each time. Further, the compound was called inactive in [2]. The activity change, positive = activation in [18] was 0.257%. Also, the max response in [10] is 9.12%.
For the compound `O=C(O)CCCCCCCCCCCBr`, the Potency entry in assay [1], in assay [3], in assay [17], in [4], in assay [19] and in assay [5] was “inactive” throughout. Besides, the Potency result in assay [6], in assay [7], in assay [8], in assay [9], in assay [11] and in assay [14] was “inactive” in each case. The Potency result in [15] and in assay [16] was “inactive” throughout. The max response in assay [10] was -7.89%.
Consider `CCC=CC#N`, for which the Potency entry in [1], in [3], in assay [19], in assay [5], in [6] and in [7] was “inactive” each time. In addition, the Potency result in assay [8], in assay [9], in assay [11], in assay [12], in assay [14] and in assay [15] was “inactive” throughout. In assay [16], the Potency entry is “inactive”. The call in assay [2] was inactive. Moreover, in [10], the max response was 10.8%.
`CC(C)(c1ccccc1)c1ccccc1`: the Potency result in assay [1], in assay [3], in [4], in assay [5], in [6] and in assay [9] was “inactive” throughout. Also, the Potency result in assay [13], in assay [14], in assay [15] and in assay [16] was “inactive” throughout. The Potency in assay [7] and in assay [11] was 51.1 µM (active) throughout. The max response in [10] was -9.58%.
For `CC(C)COCC(CN(Cc1ccccc1)c1ccccc1)N1CCCC1` (configuration not stated), the Potency in assay [1] was 49.2 µM (active); in assay [3] it was 43.8 µM (active); in assay [4], 23.9 µM (active); in assay [19] it was 10.7 µM (active); in [6], 23.9 µM (active); in assay [7] it was 21.3 µM (active). Moreover, the Potency is 8.49 µM (active) in assay [8]; 23.9 µM (active) in assay [9]; 10.7 µM (active) in assay [10]; 23.9 µM (active) in assay [11]; 21.3 µM (active) in assay [12]; 23.9 µM (active) in [14]. Further, the Potency in assay [15] is 19 µM (active). In assay [5], the Potency result is “inactive”.
For the compound `CC(C)=CCC1C(=O)N(c2ccccc2)N(c2ccccc2)C1=O`, the Potency entry in assay [1], in [3], in [4], in assay [19], in assay [5] and in assay [6] was “inactive” throughout. Also, the Potency result in assay [7], in [8], in assay [9], in [11], in assay [12] and in assay [13] was “inactive” in each case. In addition, the Potency entry in assay [14], in assay [15] and in [16] was “inactive” in each case. Besides, the max response in assay [10] is 4.23%.
In the case of `C/C=C/C=C/C=O`, the Potency entry in assay [1], in [3], in assay [17], in assay [4], in assay [5] and in assay [7] was “inactive” in each case. In addition, the Potency result in assay [8], in assay [9], in assay [11], in assay [12], in assay [13] and in assay [14] was “inactive” in each case. The Potency entry in assay [15] and in assay [16] was “inactive” throughout. Besides, the compound was classed as inactive in [2]. Also, the activity change, positive = activation in assay [18] is 4.86%. Also, in [10], the max response was 10.8%.
